Measured values published in PubChem BioAssay (NCATS).
Where “and” joins values, the source holds several entries; their conditions need not be identical. Equal entries are not always repeated. Results filed as inconclusive are left out. Calls of active or inactive are those of the source. Unless noted, calls come from the whole dose curve; as a rule, active = well fitted curve in the direction sought with a large enough effect; inconclusive = small, poorly fitted or top-dose-only effect, or another doubt; inactive = no such curve, though single readings can be large; an effect the other way counts as inactive or inconclusive.

Assays:
[1] = Validation of Assay for Modulators of Lamin A Splicing (AID 1459; active = well fitted curve in the direction sought with a large enough effect in the signal ratio; the % refers to the signal ratio;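 note: cells exposed to compound for two days before reading; 0% is about no effect; ratio rise marks activators and ratio drop marks inhibitors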); conditions: Lamin A splicing dual RFP/GFP fluorescence reporter; series mostly up to 9.22 µM
In short: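 Readout: ratio of GFP (500-530 nm) to RFP (575-640 nm) total object intensity by 488 nm laser-scanning cytometry after 48 hrs. Cells were HeLa S3 clones carrying lamin A-EGFP minigene plus DsRed2 viability reporter; vehicle 0.5% DMSO final.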

[2] = qHTS Assay for Lipid Storage Modulators (AID 1519; calls by dose curve; for activity change, negative = inhibition: % is set by controls: 0 for no effect and ±100 for the full control effect); conditions: Drosophila S3 cells, BODIPY lipid droplet/cell ratio, laser cytometry, cells loaded with oleic acid
In short: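 Cells seeded at 5,000 per well were treated with compounds over a concentration series and loaded with oleic acid (400 uM, as added). Lipid droplet fluorescence (488 nm excitation, 500-530 nm channel) was read by laser-scanning cytometry and normalized to 20 uM Triacsin C.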

[3] = target: DNA repair nuclease/redox regulator APEX1 (Homo sapiens) (UniProt P27695); assay: qHTS Validation Assay for Inhibitors of the Human Apurinic/apyrimidinic Endonuclease 1 (APE1) (AID 1705;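 note: TAMRA fluorescence gain over two minutes as APE1 cuts a quenched THF abasic duplex; % is set by controls: 0 for no effect and ±100 for the full control effect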); conditions: purified APE1 endonuclease activity, fluorescence, titration; series mostly up to 57.1 µM
In short: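 Read-out: TAMRA fluorescence (525 nm ex, 598 nm em) from cleavage of a quenched THF abasic-site duplex, 50 nM final; activity taken as intensity change between third and first of three reads 60 s apart.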

[4] = target: Endonuclease 4 (Escherichia coli (strain K12)) (UniProt P0A6C1); assay: Counterscreen for APE1 Inhibitors: qHTS Validation Assay for Inhibitors of Endonuclease IV (AID 1708); note: % is set by controls: 0 for no effect and ±100 for the full control effect; conditions: E. coli endonuclease IV, DNA cleavage fluorescence; series mostly up to 57.1 µM
In short: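 Incision of a double-stranded 50 nM TAMRA/BHQ-2 abasic substrate was followed kinetically (525/598 nm, reads every 60 s) after 15 min enzyme–compound preincubation with 2 nM EndoIV in pH 7.5 Tris buffer with MgCl2, DTT and Tween-20; concentration-response format.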

[5] = qHTS for differential inhibitors of proliferation of Plasmodium falciparum line 7G8 (AID 1815); conditions: Plasmodium falciparum 7G8 proliferation inhibition; series mostly up to 28.7 µM;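 note: parasite growth measured after three days of incubation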; note: potency is the fitted concentration of half-maximal effect;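 for activity change, negative = inhibition: plate controls were vehicle wells for no effect and reference inhibitor wells for full effect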
[6] = qHTS for differential inhibitors of proliferation of Plasmodium falciparum line 3D7 (AID 1876);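 note: parasite growth measured after three days of culture; 0% = vehicle wells and -100% = reference inhibitor wells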; conditions: P. falciparum 3D7 proliferation inhibition; series mostly up to 28.7 µM
[7] = qHTS for differential inhibitors of proliferation of Plasmodium falciparum line D10 (AID 1877); conditions: series mostly up to 28.7 µM;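 note: parasites grown with compound for 72 h before DNA staining; plate controls were vehicle wells for no effect and reference inhibitor wells for full effect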
[8] = target: alpha-glucosidase (Oryza sativa, rice) (UniProt Q653V4); assay: Counterscreen for Glucocerebrosidase Inhibitors: qHTS Assay for Rice alpha-Glucosidase at pH 5.0 (AID 997); conditions: rice alpha-glucosidase enzyme activity; series mostly up to 76.9 µM;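 note: 0% = full activity with enzyme and -100% = basal without enzyme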
In short: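 Endpoint fluorogenic assay at pH 5.0: compounds (0.7 nM to 77 uM) titrated against 4 nM rice enzyme and 400 uM 4-MU-alpha-glucoside for 20 min at room temperature; NaOH/glycine stop, read ex 365/em 440 nm, Hill-fitted AC50.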

[9] = target: Alpha-galactosidase (Coffea arabica) (UniProt Q42656); assay: Counterscreen for Glucocerebrosidase Inhibitors: qHTS Assay for Coffee Bean alpha-Galactosidase at pH 5.9 (AID 998); conditions: coffee bean alpha-galactosidase enzyme assay; series mostly up to 76.9 µM;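 note: plate controls were uninhibited enzyme for no effect and no-enzyme basal signal for full effect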
In short: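 Fluorogenic 4-MU substrate hydrolysis, 80 uM substrate and 2 nM coffee bean alpha-galactosidase, pH 5.9 citrate buffer, 20 min at room temperature, then NaOH/glycine stop. Titration 0.7 nM–77 uM, normalized to no-enzyme and enzyme controls, AC50 via Hill equation.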

[10] = qHTS for differential inhibitors of proliferation of Plasmodium falciparum line GB4 (AID 1816); conditions: Potency: Plasmodium falciparum GB4 proliferation inhibition; series mostly up to 28.7 µM;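 note: parasite growth measured after 72 h incubation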; note: potency is the fitted concentration of half-maximal effect;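 for activity change, negative = inhibition: 0% = vehicle DMSO and -100% = reference inhibitor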
[11] = measured here: cell count channel max response
[12] = measured here: lipid channel max response

Chain of Alpha-galactosidase (Coffea arabica) (Q42656 whole entry, looked up): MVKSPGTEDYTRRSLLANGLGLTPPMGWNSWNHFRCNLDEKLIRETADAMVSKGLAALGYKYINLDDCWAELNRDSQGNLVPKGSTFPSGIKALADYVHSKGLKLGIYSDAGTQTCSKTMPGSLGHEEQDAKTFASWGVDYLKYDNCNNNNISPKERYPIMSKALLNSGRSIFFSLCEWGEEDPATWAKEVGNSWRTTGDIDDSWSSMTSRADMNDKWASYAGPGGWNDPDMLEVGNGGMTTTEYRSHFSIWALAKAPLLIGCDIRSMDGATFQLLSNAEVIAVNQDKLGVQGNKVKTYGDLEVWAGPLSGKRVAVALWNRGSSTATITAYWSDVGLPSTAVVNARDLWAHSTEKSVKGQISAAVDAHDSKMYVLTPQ
Chain of DNA repair nuclease/redox regulator APEX1 (Homo sapiens) (P27695 whole entry, looked up): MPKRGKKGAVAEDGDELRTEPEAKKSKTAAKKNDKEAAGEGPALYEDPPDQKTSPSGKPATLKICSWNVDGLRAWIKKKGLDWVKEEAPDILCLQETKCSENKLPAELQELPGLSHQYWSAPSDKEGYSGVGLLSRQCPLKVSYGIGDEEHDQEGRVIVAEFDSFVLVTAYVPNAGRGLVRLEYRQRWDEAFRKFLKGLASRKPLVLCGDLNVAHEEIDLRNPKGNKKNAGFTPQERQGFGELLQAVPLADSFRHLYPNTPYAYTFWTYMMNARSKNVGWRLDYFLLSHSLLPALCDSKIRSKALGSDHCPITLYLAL

CC(C)N(CCC(C(N)=O)(c1ccccc1)c1ccccn1)C(C)C (stereo not given)
outcome [1]: inactive | activity change, negative = inhibition ([2]; at 57.5 µM (top of the series)): 4.57% (inactive) and -1.93% (inactive) and 1.94% (inactive) | max response [2, 11]: 23.6% and -10.4% and -17.4% | max response [2, 12]: 33.6% and -11% and -15.7% | Potency [3]: inactive | outcome [4]: inactive | Potency [5]: inactive | Potency [6]: inactive | Potency [7]: inactive

Cc1ncsc1CCCl
activity change, negative = inhibition ([2]; at 57.5 µM (top of the series)): 4.7% (inactive) | max response [2, 11]: 0.112% | max response [2, 12]: 4.95%

CNC(C)(C)Cc1ccccc1
activity change, negative = inhibition ([2]; at 25.7 µM (top of the series)): -3.38% (inactive) | activity change, negative = inhibition ([2]; at 57.5 µM (top of the series)): 12% (inactive) | max response [2, 11]: -19% and 14.2% | max response [2, 12]: -21.7% and 31.6%

O=C(O)CCCc1ccc(N(CCCl)CCCl)cc1
outcome [8]: inactive | outcome [9]: inactive | activity change, negative = inhibition ([2]; at 25.7 µM (top of the series)): 2.25% (inactive) | activity change, negative = inhibition ([2]; at 57.5 µM (top of the series)): 2.66% (inactive) | max response [2, 11]: -7.28% and 5.28% | max response [2, 12]: -5.54% and 10.7% | Potency [3]: inactive | outcome [4]: inactive

CC[N+](CC)(CC)CCOc1cccc(OCC[N+](CC)(CC)CC)c1OCC[N+](CC)(CC)CC
outcome [9]: inactive | activity change, negative = inhibition ([2]; at 25.7 µM (top of the series)): 0.548% (inactive) | max response [2, 11]: -4.51% | max response [2, 12]: -4.34% | outcome [4]: inactive

CC(C)(C)NCC(O)c1ccccc1Cl (stereo not given)
activity change, negative = inhibition ([2]; at 57.5 µM (top of the series)): 6.93% (inactive) and 0.29% (inactive) | max response [2, 11]: -1.25% and 42.1% | max response [2, 12]: 8.8% and 40.7% | Potency [3]: inactive | outcome [4]: inactive | Potency [5]: 5.62 µM (active) | Potency [10]: 6.31 µM (active)

O=C1c2ccccc2C(=O)c2ccccc21
activity change, negative = inhibition ([2]; at 57.5 µM (top of the series)): 11.7% (inactive) | max response [2, 11]: 14.4% | max response [2, 12]: 29.4%

O=C(CCCN1CCC2(CC1)C(=O)NCN2c1ccccc1)c1ccc(F)cc1
outcome [8]: inactive | outcome [9]: inactive | outcome [1]: inactive | activity change, negative = inhibition ([2]; at 25.7 µM (top of the series)): -0.907% (inactive) | activity change, negative = inhibition ([2]; at 57.5 µM (top of the series)): 7.99% (inactive) | max response [2, 11]: -5.72% and 5.19% | max response [2, 12]: -10.3% and 17.9% | Potency [3]: inactive | outcome [4]: inactive

C=C(C)[C@H]1CN[C@H](C(=O)O)[C@H]1CC(=O)O
activity change, negative = inhibition ([2]; at 57.5 µM (top of the series)): 0.0201% (inactive) | max response [2, 11]: -9.16% | max response [2, 12]: -9.1% | Potency [3]: inactive | Potency [5]: inactive | Potency [10]: inactive | Potency [6]: inactive | Potency [7]: inactive

CC(NC(C)(C)C)C(=O)c1cccc(Cl)c1 (stereo not given)
outcome [1]: inactive | activity change, negative = inhibition ([2]; at 57.5 µM (top of the series)): 9.02% (inactive) and 0.884% (inactive) | max response [2, 11]: 11.7% and -20.3% | max response [2, 12]: 23.1% and -17.7% | Potency [3]: inactive | outcome [4]: inactive | Potency [10]: 12.6 µM (active) | Potency [6]: inactive | Potency [7]: inactive
